Measured values as given in PubChem BioAssay (NCATS).
Results filed as inconclusive are left out. The source made the active and inactive calls. Unless noted, calls follow the shape of the dose curve; as a rule, active = well fitted curve in the direction sought with a large enough effect; inconclusive = small, poorly fitted or top-dose-only effect, or another doubt; inactive = no such curve, though single readings can be large; an effect the other way counts as inactive or inconclusive.

Experiments:
[1] = qHTS for Inhibitors of Plasmodium falciparum (DD2) proliferation (AID 504314); also: potency is read from the fitted curve at half-maximal effect;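 as to activity, negative = inhibition: parasite DNA measured by SYBR Green fluorescence after red cell lysis; plate controls were DMSO vehicle for no effect and artemisinin wells for full effect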
Summary of the method: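 Infected RBCs, 0.3% parasitemia, 2.5% Hct; compound 72 h, 37C/5% CO2; lyse + SYBR Green I, RT overnight, dark; read ex485/em535; normalize to DMSO and artemisinin 0.29 uM.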

[2] = qHTS for Inhibitors of Plasmodium falciparum (GB4) proliferation (AID 504315); also: nearly all actives have a fitted effect of over 50% in size; also: potency is read from the fitted curve at half-maximal effect
Summary of the method: (§1)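 Erythrocytes infected with P. falciparum line (0.3% parasitemia, 2.5% hematocrit final) incubated with compounds 72 h at 37 °C, 5% CO2; SYBR Green lysis buffer added, fluorescence read next day. Normalized to 0.29 uM artemisinin and DMSO.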

[3] = qHTS for Inhibitors of Plasmodium falciparum (7G8) proliferation (AID 504316); also: nearly all actives have a fitted effect of over 65% in size; also: potency is read from the fitted curve at half-maximal effect
Summary of the method: as §1

[4] = qHTS for Inhibitors of Plasmodium falciparum (HB3) proliferation (AID 504318); also: nearly all actives have a fitted effect of over 60% in size; also: potency is read from the fitted curve at half-maximal effect
Summary of the method: as §1

[5] = qHTS for Inhibitors of Plasmodium falciparum (CP250) proliferation (AID 504320);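 also: plate controls were DMSO vehicle for no effect and 0.29 µM artemisinin control for full effect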
Summary of the method: as §1

[6] = biological target: Atrial natriuretic peptide receptor 1 (Homo sapiens) (UniProt P16066); experiment: Natriuretic polypeptide receptor (hNpr1) antagonism - Pilot CMLD screen (AID 1347052; calls by dose curve;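 also: cGMP level read as GloSensor luciferase luminescence after agonist stimulation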; also: potency is read from the fitted curve at half-maximal effect)
Sequence of Atrial natriuretic peptide receptor 1 (Homo sapiens) (P16066 whole entry, looked up): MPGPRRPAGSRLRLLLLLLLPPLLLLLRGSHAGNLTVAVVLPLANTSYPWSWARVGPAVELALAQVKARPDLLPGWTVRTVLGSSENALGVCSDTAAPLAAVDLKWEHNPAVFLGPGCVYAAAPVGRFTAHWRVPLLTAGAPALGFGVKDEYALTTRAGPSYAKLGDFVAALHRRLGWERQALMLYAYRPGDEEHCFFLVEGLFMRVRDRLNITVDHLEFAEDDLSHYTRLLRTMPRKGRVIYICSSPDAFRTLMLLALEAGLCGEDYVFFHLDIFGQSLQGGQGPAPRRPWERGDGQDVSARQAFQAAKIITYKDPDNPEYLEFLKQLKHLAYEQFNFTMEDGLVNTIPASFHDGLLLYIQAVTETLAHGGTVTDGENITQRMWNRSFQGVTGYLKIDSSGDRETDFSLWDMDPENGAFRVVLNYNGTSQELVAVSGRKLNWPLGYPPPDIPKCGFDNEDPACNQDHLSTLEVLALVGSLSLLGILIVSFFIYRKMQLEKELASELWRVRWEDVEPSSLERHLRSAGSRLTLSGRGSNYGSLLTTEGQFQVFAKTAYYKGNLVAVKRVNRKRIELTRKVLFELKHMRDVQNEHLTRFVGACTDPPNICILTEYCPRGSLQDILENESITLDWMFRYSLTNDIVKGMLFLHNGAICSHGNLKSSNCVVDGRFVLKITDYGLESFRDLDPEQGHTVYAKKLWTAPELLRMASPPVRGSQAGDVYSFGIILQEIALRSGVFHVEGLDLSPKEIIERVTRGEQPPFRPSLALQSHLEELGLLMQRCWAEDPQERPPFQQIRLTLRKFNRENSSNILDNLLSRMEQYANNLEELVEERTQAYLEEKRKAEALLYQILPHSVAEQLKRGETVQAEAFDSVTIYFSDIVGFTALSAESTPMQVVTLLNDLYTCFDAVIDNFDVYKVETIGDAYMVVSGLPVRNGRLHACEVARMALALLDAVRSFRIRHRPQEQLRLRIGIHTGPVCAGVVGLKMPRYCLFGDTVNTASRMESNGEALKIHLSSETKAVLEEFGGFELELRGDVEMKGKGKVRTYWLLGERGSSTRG

COc1ccc(-c2nc(-c3ccccc3)oc2NC2CCCCC2)cc1
inactive: Potency [1] | Potency [2] | Potency [3] | Potency [4] | Potency [5] | Potency [6]

C=CCCN1C(=O)NC(c2ccccc2)C(C(C)=O)=C1C (centres undefined)
inactive: Potency [1] | Potency [2] | Potency [3] | Potency [4] | Potency [5] | Potency [6]

COc1cccc(CO[C@H]2C=C[C@@H](c3ccccc3)O[C@H]2CN=[N+]=[N-])c1
inactive: Potency [1] | Potency [2] | Potency [3] | Potency [4] | Potency [5] | Potency [6]

CCN1C(=O)[C@@H]2[C@H]3[C@H](O)[C@H](O)CC(=NO[C@@H](C)c4cn([C@H](CO)Cc5ccccc5)nn4)[C@@H]3CC[C@H]2C1=O
inactive: Potency [1] | Potency [2] | Potency [3] | Potency [4] | Potency [5] | Potency [6]

CCOC(=O)NN=C1C[C@@H](O)[C@@H](O)[C@@H]2[C@H]3C(=O)N([C@@H](C)c4ccccc4)C(=O)[C@@H]3CC[C@H]12
inactive: Potency [1] | Potency [2] | Potency [3] | Potency [4] | Potency [5] | Potency [6]

Cc1ccc(S(=O)(=O)OCCc2ccccc2)cc1
inactive: Potency [1] | Potency [2] | Potency [3] | Potency [4] | Potency [5] | Potency [6]

C=C(C(C)=O)C(O)c1ccc([N+](=O)[O-])cc1 (centres undefined)
active: Potency [6] 1.88 µM
inactive: Potency [1] | Potency [2] | Potency [3] | Potency [4] | Potency [5]

C=C(C)C(O)C=CC=Cc1ccccc1 (centres undefined)
inactive: Potency [1] | Potency [2] | Potency [3] | Potency [4] | Potency [5] | Potency [6]

CC=CCCN1C=C(C(=O)OCC)C(c2ccccc2)NC1=O (centres undefined)
inactive: Potency [1] | Potency [2] | Potency [3] | Potency [4] | Potency [5] | Potency [6]

C=C(CCN1C=C(C(=O)OCC)C(c2ccccc2)NC1=O)c1ccccc1 (centres undefined)
inactive: Potency [1] | Potency [2] | Potency [3] | Potency [4] | Potency [5] | Potency [6]

C=CC[C@@H]1C=C[C@H](ON=C[C@@H](C)[C@H](OCc2ccccc2)C(C)C)[C@H](CO)O1
inactive: Potency [1] | Potency [2] | Potency [3] | Potency [4] | Potency [5] | Potency [6]

COc1cc2c(cc1OC)[C@@H]1O[C@](CCCCN3C(=O)c4ccccc4C3=O)(C2)OC2=C1C(=O)c1ccccc1C2=O
inactive: Potency [5] | Potency [6]
active: Potency [1] 1.34 µM | Potency [2] 1.51 µM | Potency [3] 1.51 µM | Potency [4] 1.51 µM

C=CCOC(=O)N[C@H](C(C(=O)OC)=C(C)NCc1ccccc1)c1cccc(OC)c1
inactive: Potency [1] | Potency [2] | Potency [3] | Potency [4] | Potency [5] | Potency [6]

CC(C)Nc1oc(-c2ccccc2)nc1-c1ccc(C(F)(F)F)cc1
inactive: Potency [1] | Potency [2] | Potency [3] | Potency [4] | Potency [5] | Potency [6]

C[C@@H]1CC[C@H]2C(=O)N3[C@@H](CC[C@@H](C)[C@@H]3c3ccc(-c4ccco4)cc3)C(=O)N2[C@@H]1c1ccc(-c2ccco2)cc1
inactive: Potency [1] | Potency [2] | Potency [3] | Potency [4] | Potency [5] | Potency [6]

C=CC[C@@H]1C=C[C@H](ON=C[C@@H](N[S+](=O)([O-])c2ccc(C)cc2)[C@H](C)C=CCC(=O)OC)[C@H](CO)O1
inactive: Potency [1] | Potency [2] | Potency [3] | Potency [4] | Potency [5] | Potency [6]

CC1(OC(=O)C2CCCC2)C(=O)C=C2C=C3CCCN3C=C2C1=O (centres undefined)
inactive: activity, negative = inhibition [1] 0.418% [at 1.12 µM] | Potency [2] | Potency [3] | Potency [4] | Potency [5] | Potency [6]

CO[C@@H]1c2cc(F)ccc2C(=CCCOC(=O)CC=Cc2ccccc2)[C@H]1C
inactive: Potency [1] | Potency [2] | Potency [3] | Potency [4] | Potency [5] | Potency [6]

CC(C)=CCN1C(=O)C2(CC(C)=C[C@@H](C)O2)c2c(Br)cccc21 (some centres undefined)
inactive: Potency [1] | Potency [2] | Potency [3] | Potency [4] | Potency [5] | Potency [6]
